Source: PubChem BioAssay
Results filed as inconclusive are left out. The source made the active and inactive calls. Unless noted, no cut-off is given here; in the data, nearly all actives have AC50 up to about 30 µM.

Test: viability loss in pontine glioma line – cell-based, SU-DIPG-XIII, MIPE5.0, CellTiter-Glo, qHTS, dose response (AID 1347064; cut-off not given, nearly all actives have AC50 up to about 23 µM;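 for AC50: cells exposed to compound for 48 hours before the viability read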)
Details: CellTiter-Glo ATP luminescence

Row | SMILES | outcome | AC50
1 | CCC(=O)NCC[C@@H]1CCc2ccc3c(c21)CCO3 | inactive | –
2 | CCC[C@@H]1C[C@@H](C(=O)N[C@@H]([C@H]2O[C@H](SC)[C@H](O)[C@@H](O)[C@H]2O)[C@H](C)Cl)N(C)C1 | inactive | –
3 | CC[C@@]1(O)C[C@H](O[C@H]2C[C@H](N(C)C)[C@H](O[C@H]3C[C@H](O)[C@H](O[C@H]4CCC(=O)[C@H](C)O4)[C@H](C)O3)[C@H](C)O2)c2c(cc3c(c2O)C(=O)c2c(O)cccc2C3=O)[C@H]1C(=O)OC | – | 16.6 µM (active)

Test: viability loss in pontine glioma line – cell-based, SU-DIPG-XXV, MIPE5.0, CellTiter-Glo, qHTS, dose response (AID 1347065; cut-off not given, nearly all actives have AC50 up to about 26 µM;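 note: cells exposed to compound for 48 hours before ATP readout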)
Details: CellTiter-Glo ATP luminescence

Row | SMILES | AC50 | outcome
4 | COc1cc([C@@H]2c3cc4c(cc3[C@H](O)[C@H]3COC(=O)[C@@H]23)OCO4)cc(OC)c1OC | 0.742 µM (active) | –
5 | COc1ccc([C@@H]2CC(=O)c3c(O)cc(O[C@@H]4O[C@H](CO[C@@H]5O[C@@H](C)[C@H](O)[C@@H](O)[C@H]5O)[C@@H](O)[C@H](O)[C@H]4O)cc3O2)cc1O | – | inactive
6 | C[C@H]1O[C@@H](O[C@H]2[C@@H](O)C[C@H](O[C@H]3[C@@H](O)C[C@H](O[C@H]4CC[C@@]5(C)[C@H](CC[C@@H]6[C@@H]5C[C@@H](O)[C@]5(C)[C@@H](C7=CC(=O)OC7)CC[C@]65O)C4)O[C@@H]3C)O[C@@H]2C)C[C@H](O)[C@@H]1O | 0.166 µM (active) | –
7 | C=C1CC[C@@H]2[C@](C)(CO)[C@H](O)CC[C@@]2(C)[C@@H]1C/C=C1/C(=O)OC[C@H]1O | 11.8 µM (active) | –
8 | CN[C@H](CC(C)C)C(=O)N[C@H]1C(=O)N[C@@H](CC(N)=O)C(=O)N[C@H]2C(=O)N[C@H]3C(=O)N[C@H](C(=O)N[C@H](C(=O)O)c4cc(O)cc(O)c4-c4cc3ccc4O)[C@H](O)c3ccc(c(Cl)c3)Oc3cc2cc(c3O[C@@H]2O[C@H](CO)[C@@H](O)[C@H](O)[C@H]2O[C@H]2C[C@](C)(N)[C@H](O)[C@H](C)O2)Oc2ccc(cc2Cl)[C@H]1O | – | inactive
9 | C=C(C)[C@@H]1CC[C@]2(C(=O)O)CC[C@]3(C)[C@H](CC[C@@H]4[C@@]5(C)CC[C@H](O)C(C)(C)[C@@H]5CC[C@]43C)[C@@H]12 | 14.8 µM (active) | –
10 | COc1ccc(-c2cc(=O)c3c(O)cc(O[C@@H]4O[C@H](CO[C@@H]5O[C@@H](C)[C@H](O)[C@@H](O)[C@H]5O)[C@@H](O)[C@H](O)[C@H]4O)cc3o2)cc1O | – | inactive
11 | CC(C)(O)CC[C@@H](O)[C@](C)(O)[C@H]1CC[C@@]2(O)C3=CC(=O)[C@@H]4C[C@@H](O)[C@@H](O)C[C@]4(C)[C@H]3CC[C@]12C | – | inactive
12 | Nc1ccn([C@@H]2O[C@H](CO)[C@@H](O)[C@H]2O)c(=O)n1 | – | inactive
13 | COc1cc([C@@H]2c3cc4c(cc3[C@@H](O[C@@H]3O[C@@H]5CO[C@@H](c6cccs6)O[C@H]5[C@H](O)[C@H]3O)[C@H]3COC(=O)[C@H]23)OCO4)cc(OC)c1O | 5.9 µM (active) | –
14 | COc1cc(NS(C)(=O)=O)ccc1Nc1c2ccccc2nc2ccccc12 | 11.8 µM (active) | –
15 | CC(C)(S)[C@@H](N)C(=O)O | – | inactive
16 | CCC(=O)NCC[C@@H]1CCc2ccc3c(c21)CCO3 | – | inactive
17 | CCC[C@@H]1C[C@@H](C(=O)N[C@@H]([C@H]2O[C@H](SC)[C@H](O)[C@@H](O)[C@H]2O)[C@H](C)Cl)N(C)C1 | – | inactive
18 | CC[C@@]1(O)C[C@H](O[C@H]2C[C@H](N(C)C)[C@H](O[C@H]3C[C@H](O)[C@H](O[C@H]4CCC(=O)[C@H](C)O4)[C@H](C)O3)[C@H](C)O2)c2c(cc3c(c2O)C(=O)c2c(O)cccc2C3=O)[C@H]1C(=O)OC | 14.8 µM (active) | –
19 | N=c1ccn2c(n1)O[C@H]1[C@H](O)[C@@H](CO)O[C@H]12 | – | inactive

Test: growth inhibition of DIPG cells – cell-based, MIPE4.0 library, CellTiter-Glo luminescence, qHTS (AID 1347066);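 note: cells exposed to compound for 48 hours before readout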
Details: SU-DIPG-VI viability, CellTiter-Glo ATP luminescence

Row | SMILES | outcome | AC50
20 | COc1ccc([C@@H]2CC(=O)c3c(O)cc(O[C@@H]4O[C@H](CO[C@@H]5O[C@@H](C)[C@H](O)[C@@H](O)[C@H]5O)[C@@H](O)[C@H](O)[C@H]4O)cc3O2)cc1O | inactive | –
21 | C[C@H]1O[C@@H](O[C@H]2[C@@H](O)C[C@H](O[C@H]3[C@@H](O)C[C@H](O[C@H]4CC[C@@]5(C)[C@H](CC[C@@H]6[C@@H]5C[C@@H](O)[C@]5(C)[C@@H](C7=CC(=O)OC7)CC[C@]65O)C4)O[C@@H]3C)O[C@@H]2C)C[C@H](O)[C@@H]1O | – | 0.0959 µM (active)
22 | CC1(C)[C@@H](O[C@H]2O[C@H](C(=O)O)[C@@H](O)[C@H](O)[C@H]2O[C@@H]2O[C@H](C(=O)O)[C@@H](O)[C@H](O)[C@H]2O)CC[C@]2(C)[C@H]3C(=O)C=C4[C@@H]5C[C@@](C)(C(=O)O)CC[C@]5(C)CC[C@@]4(C)[C@]3(C)CC[C@@H]12 | inactive | –
23 | COc1c(O)cc2c(c1O)[C@@H]1O[C@H](CO)[C@@H](O)[C@H](O)[C@H]1OC2=O | inactive | –
24 | C=C(C)[C@@H]1CC[C@]2(C(=O)O)CC[C@]3(C)[C@H](CC[C@@H]4[C@@]5(C)CC[C@H](O)C(C)(C)[C@@H]5CC[C@]43C)[C@@H]12 | inactive | –
25 | C[C@@H]1[C@H](O)[C@@H](C)/C=C/C=C/C=C/C=C/C=C/C=C/C=C/[C@H](O[C@@H]2O[C@H](C)[C@@H](O)[C@H](N)[C@@H]2O)C[C@@H]2O[C@](O)(C[C@@H](O)C[C@@H](O)[C@H](O)CC[C@@H](O)C[C@@H](O)CC(=O)O[C@H]1C)C[C@H](O)[C@H]2C(=O)O | inactive | –
26 | COc1ccc(-c2cc(=O)c3c(O)cc(O[C@@H]4O[C@H](CO[C@@H]5O[C@@H](C)[C@H](O)[C@@H](O)[C@H]5O)[C@@H](O)[C@H](O)[C@H]4O)cc3o2)cc1O | inactive | –
27 | CC(C)(O)CC[C@@H](O)[C@](C)(O)[C@H]1CC[C@@]2(O)C3=CC(=O)[C@@H]4C[C@@H](O)[C@@H](O)C[C@]4(C)[C@H]3CC[C@]12C | inactive | –
28 | Nc1ccn([C@@H]2O[C@H](CO)[C@@H](O)[C@H]2O)c(=O)n1 | inactive | –
29 | CC(C)(S)[C@@H](N)C(=O)O | inactive | –
30 | C[C@H](CCC(=O)O)[C@H]1CC[C@H]2[C@@H]3[C@H](O)C[C@@H]4C[C@H](O)CC[C@]4(C)[C@H]3CC[C@]12C | inactive | –
31 | CCC(=O)NCC[C@@H]1CCc2ccc3c(c21)CCO3 | inactive | –
32 | O=C1c2c(O)cccc2[C@H]([C@@H]2O[C@H](CO)[C@@H](O)[C@H](O)[C@H]2O)c2cc(CO)cc(O)c21 | inactive | –
33 | CC1(C)[C@@H](O)CC[C@]2(C)[C@H]3C(=O)C=C4[C@@H]5C[C@@](C)(C(=O)O)CC[C@]5(C)CC[C@@]4(C)[C@]3(C)CC[C@@H]12 | inactive | –
34 | COc1ccc(CCC(=O)c2c(O)cc(O[C@@H]3O[C@H](CO)[C@@H](O)[C@H](O)[C@H]3O[C@@H]3O[C@@H](C)[C@H](O)[C@@H](O)[C@H]3O)cc2O)cc1O | inactive | –
35 | COC1=C(OC)C(=O)C(C/C=C(\C)CC/C=C(\C)CC/C=C(\C)CC/C=C(\C)CC/C=C(\C)CC/C=C(\C)CC/C=C(\C)CC/C=C(\C)CC/C=C(\C)CCC=C(C)C)=C(C)C1=O | inactive | –
36 | C[C@@]12C[C@@]3(O)O[C@@H](O1)[C@]1(COC(=O)c4ccccc4)[C@H]3C[C@@]12O[C@@H]1O[C@H](CO)[C@@H](O)[C@H](O)[C@H]1O | inactive | –
37 | C[C@H]1C[C@H]2[C@@H]3CCC4=CC(=O)C=C[C@]4(C)[C@@]3(F)[C@@H](O)C[C@]2(C)[C@@]1(O)C(=O)CO | inactive | –
